PLAP act: PLAP enzyme activators, biochemical, luminescence, HTS; activation fold at 20 µM; hit rate 1.2% among 96,000; purified PLAP enzyme, luminescent substrate read-out; active compounds read high; Alkaline phosphatase, placental type (Homo sapiens), P05187; in the data active = activation fold above about 2
CYP2C9 inh: blockers of cytochrome P450 2C9 activity – biochemical, luminescence, ADME assay, primary screen. inhibition, % at 5 µM. P11712. AID 777, 2007. hit rate 20% among 96,000. CYP2C9 Supersomes, luciferin-H conversion;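 active = blocking of liver enzyme CYP2C9 beyond about 50% at 5 µM, limit read from the data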
CYP2C19 inhib: blockers of cytochrome P450 2C19 activity – biochemical, luminescence, ADME assay, primary screen | P33261 | CYP2C19 Supersomes, luciferin-H EGE luminescence, 30 min | inhibition, % at 5 µM | hit rate 21% among 96,000 | AID 778, 2007;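 active = CYP2C19 inhibition above a set limit at 5 µM in the primary screen, cut at about 50% in these data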;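 note: plate controls were negative control wells for no effect and 2.5 mM tranylcypromine positive control for full effect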
Target sequence (P33261 whole entry, looked up): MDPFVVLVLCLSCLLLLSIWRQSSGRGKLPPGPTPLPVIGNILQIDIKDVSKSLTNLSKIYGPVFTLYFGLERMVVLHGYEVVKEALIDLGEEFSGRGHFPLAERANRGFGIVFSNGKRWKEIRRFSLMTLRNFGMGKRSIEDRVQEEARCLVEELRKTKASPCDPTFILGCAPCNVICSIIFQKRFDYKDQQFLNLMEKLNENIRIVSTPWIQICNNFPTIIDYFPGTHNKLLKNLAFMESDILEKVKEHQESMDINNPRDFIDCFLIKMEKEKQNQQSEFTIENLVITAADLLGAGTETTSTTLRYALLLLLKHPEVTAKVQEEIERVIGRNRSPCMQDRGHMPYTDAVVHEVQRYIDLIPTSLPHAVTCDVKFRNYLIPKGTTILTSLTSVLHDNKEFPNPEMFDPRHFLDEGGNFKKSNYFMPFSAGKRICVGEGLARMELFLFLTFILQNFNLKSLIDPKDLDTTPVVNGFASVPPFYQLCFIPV
CYP2C9 activ: human CYP2C9 activators, primary screen, biochemical, luminescence. Cytochrome P450 2C9 (Homo sapiens), P11712. recombinant CYP2C9, luciferin-H conversion; active compounds read high; factor 1 = untreated enzyme, 0 = blocked. activation factor at 5 µM. hit rate 1.4% among 96,000. AID 1024, 2008;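 active = activation factor of 2 or more for CYP2C9 at a 5 µM dose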;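 note: 0 = sulfaphenazole-blocked wells and 1 = vehicle-only wells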
CYP2C19 activ: human CYP2C19 activators, primary screen, biochemical, luminescence; recombinant CYP2C19, luciferin-H EGE luminescence; active compounds read high; 0 = fully inhibited enzyme, 1 = untreated enzyme; activation factor at 5 µM; 96,000 tested, under 10 active;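 active = activation factor of at least 2 at 5 µM in the primary screen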;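 note: 0 = wells with 2.5 mM tranylcypromine and 1 = vehicle-only wells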
Starred values were filed as active, the others as inactive. Sampled rows, rich in hits. Any-hit rate of the full collection: about 31%.

SMILES	PLAP act	CYP2C9 inh	CYP2C19 inhib	CYP2C9 activ	CYP2C19 activ
COc1ccc2c(c1)CCc1c(C(=O)N3CCCCCC3)noc1-2	1.1	16	24	0.8	0.8
Cc1cccc(-c2nnc(SCC#N)n2Cc2ccccc2)c1	1.2	51*	77*	0.5	0.2
O=C(O)C1C2CCC(C2)C1C(=O)Nc1nc2ccccc2s1 (stereo unspecified)	0.8	13	3	0.9	1
CCN1CCN(Cc2c(C)[nH]c3ccc(OC)cc3c2=O)CC1	0.9	-10	8	1.1	0.9
O=C(/C=C/c1ccc([N+](=O)[O-])cc1)NCC1CCCO1 (stereo unspecified)	0.9	-16	-12	1.2	1.1
COc1ccccc1N1CCN(c2nc(N)c(C#N)c(CC#N)c2C#N)CC1	1.1	-41	31	1.4	0.7
Clc1ccc(SCc2cn3ccsc3n2)cc1	0.8	-20	53*	1.2	0.5
Cc1ccc(C(=O)Nc2nc(=O)n(C(=O)C3CC3)s2)cc1	1.2	79*	-6	0.2	1.1
CCCC(c1nnnn1Cc1ccco1)N1CCN(c2cc(Cl)ccc2C)CC1 (stereo unspecified)	1.1	60*	42	0.4	0.6
O=C1CN(C(=O)COC(=O)CCSc2ccccc2Cl)c2ccccc2N1	0.8	-30	22	1.3	0.8
Nc1c(C(=O)c2ccccc2)oc2ccc(Br)cc12	0.6	49	70*	0.5	0.3
N#Cc1ccc(-c2ccc(F)cc2)nc1SCC(=O)Nc1sc2c(c1C#N)CCC2	1	-3	-11	1	1.1
Cc1cc(NC(=O)Nc2cccc3ccccc23)no1	0.7	-30	23	1.3	0.8
CN1CC=C2C(C#N)=C(N)C(C#N)(C#N)C(c3cccc(Cl)c3Cl)C2C1 (stereo unspecified)	1.4	91*	93*	0.1	0.1
CCN(CC)c1ccc(C(=S)N2CCN(c3ccccc3)CC2)cc1	0.7	2	24	1	0.8
c1ccc(-c2noc(-c3cccc4ccccc34)n2)cc1	0.8	14	6	0.9	0.9
Cc1nnc(SCC(=O)N2c3ccccc3CC2C)s1 (stereo unspecified)	0.9	14	69*	0.9	0.3
CC12CCC(C(=O)NCc3ccco3)(OC1=O)C2(C)C (stereo unspecified)	1	-6	7	1.1	0.9
CC12CC(c3ccccc3O1)C(C(=O)NCc1ccccc1)C(=O)N2 (stereo unspecified)	0.9	21	60*	0.8	0.4
Cc1ccc(NC(=O)c2ccccc2Cl)c(Cl)c1	1	-120	8	2.2*	0.9
CC(/C=N/NC(=O)c1cc(C(C)(C)C)[nH]n1)=C\c1ccccc1	1	60*	18	0.4	0.8
Cc1ccc(S(=O)(=O)N2CCCC2)cc1S(=O)(=O)N1CCCC1	1.2	-16	52*	1.2	0.5
COc1cccc(CN2CCN(C(=O)c3cccs3)CC2)c1OC	1.1	16	50	0.8	0.5
C/C(=N/NC(=O)CNc1ccc(C)cc1)c1ccc(Br)s1	1.2	0	-1	1	1
N#C/C(=C\c1cc([N+](=O)[O-])c(N2CCOCC2)cc1N1CCOCC1)c1nc2ccccc2[nH]1	0.8	97*	91*	0	0.1
SMILES	PLAP act	CYP2C9 inh	CYP2C19 inhib	CYP2C9 activ	CYP2C19 activ
CC1=C(C(=O)OCC2CCCO2)C(c2ccccc2OC(C)C)C2=C(CC(c3ccco3)CC2=O)N1 (stereo unspecified)	1.6	81*	98*	0.2	0
Cc1nc2sc(C(c3cccs3)N3CC(C)CC(C)C3)c(O)n2n1 (stereo unspecified)	1.5	-14	67*	1.1	0.3
CCOC(=O)c1c(N)nn(C(=O)C(C)C)c1-c1ccccc1	1.7	41	69*	0.6	0.3
CCCCOc1ccc(C(CC(=O)NC)C(=O)O)cc1 (stereo unspecified)	1	11	6	0.9	0.9
CCn1c2ccccc2c2cc(NC(=O)COC(=O)Cc3cn4ccsc4n3)ccc21	1.6	-78	90*	1.8	0.1
COC(=O)c1c(F)c(F)c(NCCO)c(F)c1F	0.9	-7	2	1.1	1
Cc1ccc(S(=O)(=O)N2CCN(C)CC2)c(C)c1N(C)S(=O)(=O)c1ccc(Cl)cc1	1.7	47	67*	0.5	0.3
Cc1ccc2c(c1)c1nc3ccccc3nc1n2CCN1CCOCC1	1.3	40	24	0.6	0.8

Screening data from PubChem.
